Assays:
Test in all cases: log2 ratio of Biotin-Ahx-Ub-VS probe labelling (fragment/DMSO); higher = less target engagement (more negative = stronger competition), active = hit call of the paper (q ≤ 0.05, log2 ratio ≤ -1)
Conditions in all cases: compound concentration: 200 uM; treatment time: 3 h
[1] = target: T1, USP19 (UniProt O94966)
T1 sequence (whole entry): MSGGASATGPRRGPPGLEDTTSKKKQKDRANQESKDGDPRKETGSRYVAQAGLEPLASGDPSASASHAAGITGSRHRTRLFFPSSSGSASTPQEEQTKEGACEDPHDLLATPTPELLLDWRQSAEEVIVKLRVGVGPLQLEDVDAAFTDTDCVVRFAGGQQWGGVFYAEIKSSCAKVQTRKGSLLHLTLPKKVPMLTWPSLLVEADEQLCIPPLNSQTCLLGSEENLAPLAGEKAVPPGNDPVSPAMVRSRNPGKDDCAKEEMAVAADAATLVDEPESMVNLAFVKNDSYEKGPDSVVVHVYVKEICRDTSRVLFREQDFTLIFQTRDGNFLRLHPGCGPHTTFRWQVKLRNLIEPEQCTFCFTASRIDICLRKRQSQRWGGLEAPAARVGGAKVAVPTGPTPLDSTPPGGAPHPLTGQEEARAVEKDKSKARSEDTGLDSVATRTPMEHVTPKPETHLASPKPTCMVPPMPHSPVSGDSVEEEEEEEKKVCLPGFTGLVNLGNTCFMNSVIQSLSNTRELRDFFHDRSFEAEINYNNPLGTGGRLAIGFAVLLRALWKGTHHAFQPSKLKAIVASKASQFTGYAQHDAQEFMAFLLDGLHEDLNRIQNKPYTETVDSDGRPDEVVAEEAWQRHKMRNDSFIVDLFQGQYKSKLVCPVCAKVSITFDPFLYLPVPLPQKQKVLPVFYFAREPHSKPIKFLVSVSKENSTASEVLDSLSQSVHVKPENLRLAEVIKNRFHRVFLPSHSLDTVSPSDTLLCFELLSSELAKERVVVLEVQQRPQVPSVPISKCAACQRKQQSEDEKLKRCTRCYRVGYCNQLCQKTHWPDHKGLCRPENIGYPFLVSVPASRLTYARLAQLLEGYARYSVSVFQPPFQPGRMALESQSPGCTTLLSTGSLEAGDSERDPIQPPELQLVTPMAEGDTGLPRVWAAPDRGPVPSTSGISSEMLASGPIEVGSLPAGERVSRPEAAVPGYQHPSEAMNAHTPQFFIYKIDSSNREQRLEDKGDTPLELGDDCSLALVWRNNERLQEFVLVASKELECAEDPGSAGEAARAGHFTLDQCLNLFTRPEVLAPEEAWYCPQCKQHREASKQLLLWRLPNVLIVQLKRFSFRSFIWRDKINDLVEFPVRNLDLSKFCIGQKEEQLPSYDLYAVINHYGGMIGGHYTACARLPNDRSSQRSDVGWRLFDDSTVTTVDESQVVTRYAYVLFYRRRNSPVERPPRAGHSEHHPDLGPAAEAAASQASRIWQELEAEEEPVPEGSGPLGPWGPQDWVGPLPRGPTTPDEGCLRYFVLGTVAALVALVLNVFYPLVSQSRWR
Summary of the method: (§1)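 Labelling with Biotin-Ahx-Ub-VS (0.5 µM final, 1 h) followed a 3 h triplicate treatment of HEK293T lysate (495 µg per sample, Tris/CHAPS/IGEPAL buffer with protease inhibitors) with fragment at 200 µM or vehicle. Labelled DUBs were NeutrAvidin-enriched, digested with LysC and trypsin, and run by diaPASEF LC-MS/MS. The values, average log2 fragment/vehicle ratios by unpaired t-test, come from global-median-normalised Spectronaut label-free quantities. Proteins with ≥2 unique peptides were used.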

[2] = target: USP24 (UniProt Q9UPU5)
USP24, sequence (Q9UPU5 whole entry): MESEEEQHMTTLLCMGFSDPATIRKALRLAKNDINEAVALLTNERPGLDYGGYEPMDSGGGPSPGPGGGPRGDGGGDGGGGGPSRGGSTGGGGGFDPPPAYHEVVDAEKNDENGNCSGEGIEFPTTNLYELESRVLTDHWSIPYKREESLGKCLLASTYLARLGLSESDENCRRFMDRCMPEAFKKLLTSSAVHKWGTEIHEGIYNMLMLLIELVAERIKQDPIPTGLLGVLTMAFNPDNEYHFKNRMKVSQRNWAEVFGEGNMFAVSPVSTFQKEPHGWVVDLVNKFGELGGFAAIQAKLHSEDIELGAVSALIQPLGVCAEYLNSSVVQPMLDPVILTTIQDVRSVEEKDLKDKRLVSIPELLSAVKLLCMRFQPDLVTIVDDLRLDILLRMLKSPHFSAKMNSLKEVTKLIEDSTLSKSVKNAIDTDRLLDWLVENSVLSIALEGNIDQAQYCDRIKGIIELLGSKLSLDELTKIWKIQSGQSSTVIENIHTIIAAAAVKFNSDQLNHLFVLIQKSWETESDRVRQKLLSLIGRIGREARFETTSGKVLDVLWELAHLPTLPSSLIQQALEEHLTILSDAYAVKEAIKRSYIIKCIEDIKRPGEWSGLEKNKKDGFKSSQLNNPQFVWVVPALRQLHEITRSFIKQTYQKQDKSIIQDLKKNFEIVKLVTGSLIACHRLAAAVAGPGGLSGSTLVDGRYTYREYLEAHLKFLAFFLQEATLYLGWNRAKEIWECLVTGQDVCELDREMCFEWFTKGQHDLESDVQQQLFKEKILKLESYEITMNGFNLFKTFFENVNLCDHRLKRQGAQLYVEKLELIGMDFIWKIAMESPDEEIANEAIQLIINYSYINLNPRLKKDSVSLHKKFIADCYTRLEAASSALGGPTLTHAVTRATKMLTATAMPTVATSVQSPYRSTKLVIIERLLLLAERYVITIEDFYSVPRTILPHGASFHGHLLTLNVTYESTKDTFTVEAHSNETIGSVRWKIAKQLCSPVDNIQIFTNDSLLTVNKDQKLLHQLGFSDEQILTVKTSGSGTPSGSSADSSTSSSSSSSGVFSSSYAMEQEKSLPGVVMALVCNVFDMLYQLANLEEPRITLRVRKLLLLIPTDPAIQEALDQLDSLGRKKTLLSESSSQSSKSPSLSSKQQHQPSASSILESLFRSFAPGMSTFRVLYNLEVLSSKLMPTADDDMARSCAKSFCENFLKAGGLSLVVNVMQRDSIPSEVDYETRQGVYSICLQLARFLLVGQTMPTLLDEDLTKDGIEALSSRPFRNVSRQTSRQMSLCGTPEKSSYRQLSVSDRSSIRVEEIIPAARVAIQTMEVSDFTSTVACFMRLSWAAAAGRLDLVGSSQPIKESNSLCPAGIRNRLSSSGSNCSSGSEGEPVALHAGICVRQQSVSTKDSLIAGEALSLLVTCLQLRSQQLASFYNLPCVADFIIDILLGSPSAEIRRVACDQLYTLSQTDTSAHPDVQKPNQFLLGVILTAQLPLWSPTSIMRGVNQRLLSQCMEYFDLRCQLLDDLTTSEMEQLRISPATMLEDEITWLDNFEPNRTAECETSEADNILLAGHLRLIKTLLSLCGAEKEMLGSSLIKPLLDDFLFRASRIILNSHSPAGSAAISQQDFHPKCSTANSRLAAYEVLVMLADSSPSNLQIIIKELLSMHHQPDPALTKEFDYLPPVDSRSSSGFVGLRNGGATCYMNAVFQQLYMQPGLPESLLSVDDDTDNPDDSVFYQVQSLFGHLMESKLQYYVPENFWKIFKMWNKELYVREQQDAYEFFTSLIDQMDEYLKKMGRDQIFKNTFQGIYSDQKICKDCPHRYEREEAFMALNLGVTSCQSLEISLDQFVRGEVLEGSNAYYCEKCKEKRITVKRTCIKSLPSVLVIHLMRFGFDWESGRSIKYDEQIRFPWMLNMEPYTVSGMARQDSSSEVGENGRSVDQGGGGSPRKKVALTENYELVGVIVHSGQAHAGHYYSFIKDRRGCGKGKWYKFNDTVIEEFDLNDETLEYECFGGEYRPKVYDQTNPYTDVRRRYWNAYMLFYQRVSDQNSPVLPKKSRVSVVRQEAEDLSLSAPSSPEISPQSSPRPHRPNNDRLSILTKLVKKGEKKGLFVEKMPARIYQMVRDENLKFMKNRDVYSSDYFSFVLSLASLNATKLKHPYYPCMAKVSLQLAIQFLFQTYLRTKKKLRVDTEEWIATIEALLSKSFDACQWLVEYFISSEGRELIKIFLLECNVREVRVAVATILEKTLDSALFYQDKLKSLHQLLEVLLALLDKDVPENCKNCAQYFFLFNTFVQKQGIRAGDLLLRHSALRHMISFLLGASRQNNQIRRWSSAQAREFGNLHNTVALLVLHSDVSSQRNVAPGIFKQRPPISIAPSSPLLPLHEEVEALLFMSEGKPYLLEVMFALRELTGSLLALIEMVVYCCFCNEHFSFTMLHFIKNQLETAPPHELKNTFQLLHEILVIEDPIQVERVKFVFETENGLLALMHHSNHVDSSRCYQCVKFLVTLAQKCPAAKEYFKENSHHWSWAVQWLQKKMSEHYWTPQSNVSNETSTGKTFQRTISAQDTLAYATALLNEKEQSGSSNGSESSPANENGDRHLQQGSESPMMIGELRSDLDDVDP
Summary of the method: as §1

[3] = target: T2, USP25 (UniProt Q9UHP3)
T2 sequence (whole entry): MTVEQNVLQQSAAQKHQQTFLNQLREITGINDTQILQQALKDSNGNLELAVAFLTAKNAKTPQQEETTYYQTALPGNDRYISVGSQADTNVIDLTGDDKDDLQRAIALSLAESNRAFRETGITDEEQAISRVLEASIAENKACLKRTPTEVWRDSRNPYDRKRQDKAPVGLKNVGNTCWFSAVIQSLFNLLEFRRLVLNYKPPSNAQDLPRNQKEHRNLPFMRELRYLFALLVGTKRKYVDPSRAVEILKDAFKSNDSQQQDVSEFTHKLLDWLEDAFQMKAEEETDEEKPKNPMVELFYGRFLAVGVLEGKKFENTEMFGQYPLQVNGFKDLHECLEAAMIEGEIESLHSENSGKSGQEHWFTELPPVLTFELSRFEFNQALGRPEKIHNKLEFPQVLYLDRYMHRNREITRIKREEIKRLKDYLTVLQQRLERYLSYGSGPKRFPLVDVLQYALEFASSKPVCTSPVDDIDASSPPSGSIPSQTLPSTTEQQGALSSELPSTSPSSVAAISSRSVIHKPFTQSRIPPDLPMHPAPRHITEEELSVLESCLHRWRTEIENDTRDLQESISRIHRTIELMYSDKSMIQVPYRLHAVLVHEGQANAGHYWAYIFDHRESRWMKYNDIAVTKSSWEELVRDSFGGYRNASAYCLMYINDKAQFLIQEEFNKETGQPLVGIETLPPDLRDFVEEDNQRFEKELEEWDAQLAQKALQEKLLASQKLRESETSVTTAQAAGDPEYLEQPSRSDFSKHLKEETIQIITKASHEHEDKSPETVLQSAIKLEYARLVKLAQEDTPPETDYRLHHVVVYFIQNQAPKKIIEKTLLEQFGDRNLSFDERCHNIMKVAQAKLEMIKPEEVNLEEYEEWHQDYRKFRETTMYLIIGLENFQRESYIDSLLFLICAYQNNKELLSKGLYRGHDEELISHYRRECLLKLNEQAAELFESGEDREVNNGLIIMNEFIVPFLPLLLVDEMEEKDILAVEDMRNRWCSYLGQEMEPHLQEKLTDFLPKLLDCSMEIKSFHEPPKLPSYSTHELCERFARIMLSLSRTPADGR
Summary of the method: as §1

[4] = target: T3, USP28 (UniProt Q96RU2)
T3 sequence (whole entry): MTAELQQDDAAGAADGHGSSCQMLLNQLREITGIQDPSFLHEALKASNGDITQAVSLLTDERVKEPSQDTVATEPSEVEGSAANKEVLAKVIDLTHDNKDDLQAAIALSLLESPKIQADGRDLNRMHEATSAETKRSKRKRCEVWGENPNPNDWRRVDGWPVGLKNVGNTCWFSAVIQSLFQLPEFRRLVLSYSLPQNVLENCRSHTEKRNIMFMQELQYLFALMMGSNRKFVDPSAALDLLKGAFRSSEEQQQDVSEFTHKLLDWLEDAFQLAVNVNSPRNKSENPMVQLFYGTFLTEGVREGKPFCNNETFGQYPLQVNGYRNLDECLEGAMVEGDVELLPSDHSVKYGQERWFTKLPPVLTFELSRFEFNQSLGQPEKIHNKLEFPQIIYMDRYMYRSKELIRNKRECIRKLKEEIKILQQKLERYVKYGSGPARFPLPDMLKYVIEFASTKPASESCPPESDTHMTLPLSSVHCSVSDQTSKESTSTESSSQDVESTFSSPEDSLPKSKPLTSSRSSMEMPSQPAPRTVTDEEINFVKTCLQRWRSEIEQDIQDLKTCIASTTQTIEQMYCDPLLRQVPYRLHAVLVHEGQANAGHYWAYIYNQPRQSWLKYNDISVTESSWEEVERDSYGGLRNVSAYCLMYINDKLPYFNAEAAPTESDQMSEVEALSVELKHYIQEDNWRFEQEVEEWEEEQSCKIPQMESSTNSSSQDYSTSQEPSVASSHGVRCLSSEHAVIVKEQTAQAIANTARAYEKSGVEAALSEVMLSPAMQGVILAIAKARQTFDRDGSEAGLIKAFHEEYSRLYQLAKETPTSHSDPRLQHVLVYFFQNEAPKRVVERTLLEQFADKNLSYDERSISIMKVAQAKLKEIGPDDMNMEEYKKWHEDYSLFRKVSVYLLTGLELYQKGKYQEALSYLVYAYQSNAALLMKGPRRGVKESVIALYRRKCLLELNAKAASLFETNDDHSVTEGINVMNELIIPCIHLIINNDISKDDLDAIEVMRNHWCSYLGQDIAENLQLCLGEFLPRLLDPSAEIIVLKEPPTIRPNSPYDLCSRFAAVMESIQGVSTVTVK
Summary of the method: as §1

Measured: log2 ratio of Biotin-Ahx-Ub-VS probe labelling

Cl.Cn1cnc2cc(CNC(=O)CCl)ccc21
inactive: [1] -0.154 | [2] -0.0163 | [3] -0.177 | [4] -0.154

Reference: the supplement of paper PMC11732987, “Enantioselective OTUD7B fragment discovery through chemoproteomics screening and high-throughput optimisation” (Communications Chemistry, 2025)
